Screens deposited in PubChem by National Center for Advancing Translational Sciences (NCATS).
Shown is part of a subset that was picked to be rich in hits.
NS1 function inh = qHTS Assay for Inhibitors of Influenza NS1 Protein Function; Potency, µM (titrated, usually from 46.1 µM), inactives show at the highest dose activity, positive = more growth; 270,000 compounds, 0.4% hits; calls by dose curve; also: potency is read from the fitted curve at half-maximal effect; actives are rising curves; nearly all actives have a fitted effect of over 50% in size
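A cell-based growth assay was used: compounds that relieve NS1-induced slow growth of budding yeast raise OD600. Assay medium was yeast nitrogen base with ammonium sulphate and -URA supplement, pH 6.0, with 2% galactose.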
AmpC inh detg = qHTS Inhibitors of AmpC Beta-Lactamase (assay with detergent). 370,000 compounds, 0.041% hits. P00811. AmpC hydrolysis of nitrocefin, absorbance 480 nm, 0.01% Triton. Potency, µM (titrated, usually from 114 µM), without a hit: at the highest dose activity change, negative = inhibition, usual class: inhibitors;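 also: potency is read from the fitted curve at half-maximal effect; 0% = no-compound wells and -100% = no-enzyme wells; nearly all actives have a fitted effect of over 25% in size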
Target sequence (P00811 whole entry, looked up): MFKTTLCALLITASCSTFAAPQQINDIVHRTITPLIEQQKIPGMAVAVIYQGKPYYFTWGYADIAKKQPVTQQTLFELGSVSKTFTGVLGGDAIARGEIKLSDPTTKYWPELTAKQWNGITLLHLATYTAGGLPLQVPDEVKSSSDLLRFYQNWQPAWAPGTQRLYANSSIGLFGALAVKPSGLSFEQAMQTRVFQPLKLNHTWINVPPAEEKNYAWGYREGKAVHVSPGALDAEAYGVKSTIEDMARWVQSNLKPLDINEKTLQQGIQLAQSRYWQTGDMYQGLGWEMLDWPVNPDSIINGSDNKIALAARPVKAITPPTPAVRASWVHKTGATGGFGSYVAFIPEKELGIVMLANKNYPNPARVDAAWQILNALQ
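AmpC (5.3 nM in the dispensed reagent) in 20 mM phosphate pH 7.0 with 0.01% (detergent screen) or 0.0001% Triton X-100 was preincubated with compounds for 15 min at room temperature. Nitrocefin was then added from an 800 uM solution, and hydrolysis was followed at 480 nm.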
Shiga toxin inh = A qHTS for Small Molecule Inhibitors of Shiga Toxin | Vero cells, Shiga toxin protein synthesis inhibition reporter | inhibition, % at 38.7 µM | 290,000 compounds, 9.2% hits | AID 2315, 2010; in the data active = inhibition mostly above about 28%, no sharp cut-off; inactive = mostly below about 43%; also: 0% is about no effect
Cycloheximide cs = Cycloheximide Counterscreen for Small Molecule Inhibitors of Shiga Toxin; cell reporter, cycloheximide protein synthesis inhibition counterscreen; max response, %; 300,000 compounds, 12% hits; in the data active = max response mostly above about 13%, no sharp cut-off; inactive = mostly below about 14%; also: read at 38.3 µM for the half of the compounds with a filed dose; 0% is about no effect
AmpC no deterg = qHTS Inhibitors of AmpC Beta-Lactamase (assay without detergent); AmpC nitrocefin hydrolysis, absorbance 480 nm, 0.0001% Triton; P00811; AID 485341, 2010; 330,000 compounds, 0.52% hits; Potency, µM (top dose mostly 57.1 µM), without a hit: at the top dose activity change, negative = inhibition, actives largely listed as inhibitors;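 also: potency is read from the fitted curve at half-maximal effect; plate controls were no compound for no effect and no enzyme for full effect; nearly all actives have a fitted effect of over 20% in size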
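20 mM phosphate pH 7.0 + 0.01% (detergent screen) or 0.0001% Triton X-100; 5.3 nM AmpC reagent; cpd preinc 15 min RT; nitrocefin (800 uM stock) to start; A480 q20 s × 4 min; Activity was normalised to no-enzyme and no-compound control wells.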
An asterisk follows results filed as active; ? = inconclusive; nt = no result shown. Unless noted, calls follow the shape of the dose curve; as a rule, active = well fitted curve in the direction sought with a large enough effect; inconclusive = small, poorly fitted or top-dose-only effect, or another doubt; inactive = no such curve, though single readings can be large; an effect the other way counts as inactive or inconclusive.

SMILES	NS1 function inh	AmpC inh detg	Shiga toxin inh	Cycloheximide cs	AmpC no deterg
Clc1ccc(-c2cn3cc(Br)ccc3n2)cc1Cl	-7%	?	103*	51*	-31%
Cc1ccc(C)c(NC(=O)CN(C)C(C)C(=O)N2CC(C)CC(C)C2)c1 (stereo not given)	nt	-15%	nt	nt	175%
COC(=O)c1sccc1-c1ccc(C(=O)Nc2ccccc2)o1	-75%	0%	75*	78*	-33%
COc1ccc(C(=O)N2CCCN(C)CC2)cc1S(=O)(=O)N1CCCc2ccccc21	5%	?	51*	26*	3%
Cc1ccc(OCCn2c(NC(=O)c3ccco3)nc3ccccc32)cc1	-7%	9%	-5	-3	20µM*
COc1ccc(/C=C2\SC(=O)N(CCn3cnnn3)C2=O)cc1	4%	-4%	83*	37*	15%
Cc1ccc(C2=C/C(=C/c3cccnc3)C(=O)O2)c(C)c1	-20%	-5%	8	11*	-19%
COc1ccc(OCC(=O)N(C)Cc2ccccc2)cc1	-77%	-10%	33	16	0%
CC1CCN(CCNC(=O)c2ccc3c(=O)n(Cc4ccc(Cl)cc4)c(=S)[nH]c3c2)CC1	12%	3%	-1	9	-18%
O/N=C1\CC/C(=N\O)c2nn(-c3ccccc3Cl)nc21	-3%	3%	-15	2	-12%
O=[N+]([O-])c1ccc2nc(C(O)C(O)c3nc4ccc([N+](=O)[O-])cc4[nH]3)[nH]c2c1 (stereo not given)	8%	?	nt	22*	-34%
Cc1ccc(C)c(NC(=O)c2cc(-c3ccccc3O)n[nH]2)c1	2%	-1%	59*	29*	-38%
CC(=O)c1ccc(OC2OCCOC2Oc2ccc(C(C)=O)cc2)cc1 (stereo not given)	-3%	-15%	-9	-3	-13%
CC(=O)c1cccc(NC(=O)NC2CCCCC2)c1	-15%	-12%	17	16	-20%
Cc1nc(CSc2ccc(Cl)cc2)cc(NCc2ccccc2)n1	-49%	2%	22	14	40%
CCCc1nnc(NC(=O)c2c(O)c3c([nH]c2=O)CCCC3)s1	-6%	-15%	-19	-1	-15%
S=C(NCCCc1ccccc1)NCc1ccccc1	-67%	1%	25*	26*	-31%
Cc1cccc(/C(N)=N/OC(=O)c2ccc3c(c2)OCO3)c1	-18%	-12%	43*	42*	-24%
Cc1ccccc1/C=N/NC(=O)CSc1nc2ccccc2o1	-6%	-5%	93*	24*	-45%
COc1ccc(OCC(=O)NC(=S)N2CCCc3ccccc32)cc1	14%	4%	152*	35*	-10%
Nc1cc(N)nc(SCCOc2ccccc2)n1	-134%	-9%	55*	36*	-23%
NC(N)=NN=C1c2ccccc2-c2ccccc21	-10%	0%	-6	1	-25%
O=C(NCc1nc2ccccc2[nH]1)c1ccco1	3%	3%	-44	11	-13%
CCOc1ccc(NC(=O)CSc2nc3ccsc3c(=O)n2CCC(C)C)cc1	nt	1%	nt	nt	nt
O=C(Nc1ccc(-c2ccccc2)cc1)c1ccco1	nt	?	-3	2	-2%
SMILES	NS1 function inh	AmpC inh detg	Shiga toxin inh	Cycloheximide cs	AmpC no deterg
COc1ccccc1NS(=O)(=O)c1cc(NC(=O)c2ccc(=O)[nH]c2)ccc1N1CCOCC1	2%	1%	-9	-6	14µM*
Cc1ccc(NC(=O)CSc2nncn3c2cc2sccc23)cc1F	nt	-3%	nt	nt	nt
CC(=O)N1CCN(c2nc(-c3ccco3)c3c(c2C#N)CC(C)(C)SC3)CC1	16%	1%	-12	2	162%
Cc1cccc(-n2cnc(C(=O)NC3CCCCCC3)c2)n1	-17%	-5%	76*	60*	-6%
Cc1ccnc(NC(=O)c2ccc([N+](=O)[O-])o2)c1	-77%	-3%	133*	68*	-9%
Cc1ccc(NC(=O)CCCNC(=O)c2ccc(Cl)cc2)nc1	0%	2%	63*	29*	-24%
O=C(Cc1ccc(Cl)c(Cl)c1)N/N=C/c1cccnc1	-28%	?	-5	6	-3%
O=C1CN(C(=O)COc2ccc(Cl)cc2Cl)C(c2ccccc2)c2cc(F)ccc2N1 (stereo not given)	nt	7%	nt	nt	nt
Cc1nn(CC(=O)N(C)Cc2ccccc2)c(=O)c2cccn12	-1%	0%	46*	15	-22%
COc1ccc(C(=O)/C=C/Nc2cc(C)on2)c(OC)c1	-38%	-8%	65	25*	-3%
N/C(Cc1cccs1)=N\OC(=O)COc1ccc(Br)cc1Cl	-22%	3%	140*	33*	-22%
CCn1c(C)c(C(=O)Nc2ccc(OC)cc2)c2cc(OC)ccc21	1%	-8%	27	19*	-32%
Nc1cccnc1Oc1ccc(F)cc1	-1%	-4%	25	14*	-4%
O=C(/C=C/c1ccccc1)N1CCOCC1	-3%	-13%	6	14	-4%
N#Cc1ccccc1CSCCNC(=O)Cc1c(F)cccc1Cl	-10%	1%	28	17*	-18%
Cc1ccc(C(=O)N2CC=C(c3ccccc3)CC2)s1	nt	-6%	nt	nt	-9%
COc1cc(OC)c(NC(=O)c2ccc3c(c2)N(Cc2ccc(C)cc2)CCS3)cc1Cl	nt	11%	nt	nt	nt
CC1=Nc2cc([N+](=O)[O-])ccc2NC(C)(C)C1	7%	-11%	115*	62*	-6%
COc1ccc2c(c1)c1c(c(=O)n(-c3ccccc3C)c(=O)n1CC(=O)NCc1ccc(C)cc1)n2C	nt	20%	nt	nt	nt
Cc1cc(OCC(=O)N(C)Cc2ccccc2)ccc1Cl	-5%	-20%	24*	28*	8%
COc1ccc(CNc2ccc(C)c(C)c2)cc1	2%	1%	57*	41*	-19%
Cc1cc(C)c2c(=O)cc(C(=O)Nc3sc4c(c3C(=O)NCC3CCCO3)CCCC4)oc2c1 (stereo not given)	nt	2%	nt	nt	nt
O=C1CN(C(=O)c2ccc(S(=O)(=O)N3CCCC3)cc2)C(c2ccc(F)cc2)c2cc(Br)ccc2N1 (stereo not given)	nt	8%	nt	nt	nt
CCN(CC)CCN1C(=O)c2oc3ccccc3c(=O)c2C1c1cccc(Br)c1 (stereo not given)	-12%	-7%	25	-3	44%
COc1ccccc1-n1c(C)cc(C=O)c1C	1%	-10%	-14	-1	1%
COC(=O)c1ccc(/C=C2\Oc3ccccc3NC2=O)cc1	0%	-8%	29	15*	-21%
C=Cc1ccc(CN2C(=O)N(c3ccc(CC)cc3)S(=O)(=O)c3ccccc32)cc1	nt	-6%	nt	nt	nt
COc1ccc(C(=O)N/N=C(\c2ccccc2)c2ccccn2)cc1	-52%	1%	53*	16	-33%
COc1ccc(CNC(=O)c2ccccc2[N+](=O)[O-])cc1	4%	-4%	-7	-2	-2%
